From PubChem BioAssay (NCI)
Where “and” joins values, the source holds several entries; their conditions need not be identical. Equal values may be shown once. The panel holds about 83,000 compounds, 20% with a hit somewhere; the sample as a whole holds those more often.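 Assay: single dose, 48 h. Readout: percent growth (0 = no net growth; negative = cell death). Active: <10.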 Unmarked numbers belong to inactive results. Calls of active or inactive are those of the source. Starred links: 1 amine or outer side, 2 acyl side, 3 side chain; linkers in the order of their positions; H or OH if unused. Positions of bridges follow the written chain, without caps; N, C: chain ends. Non-standard residues stand in square brackets, D forms with d. Residues, ends and D or L forms follow the SMILES beside them. Chains are numbered I, II in the order given. Actinocin(9to1) = Cc1c2oc3c(C)ccc(C(=O)[*:1])c3nc-2c(C(=O)[*:2])c(N)c1=O; aThr = C[C@H](O)[C@H](N)C(=O)O; NMeV = CN[C@H](C(=O)O)C(C)C; Sar = CNCC(=O)O

system: SW-620 colon; assay: NCI-60 one-dose screen, 48 h (100 = growth as untreated, 0 = no growth, -100 = all killed); conditions: 10 µM

SMILES	growth
CSc1ccc2c(c1)C(N1CCN(C)CC1)Cc1ccccc1S2 (stereo not drawn)	54.4%
CCCCCCCCCCCCCCCCCN	97.1%
S=c1[nH]nc(Cc2ccccc2)c(=S)[nH]1	109%
N#C/C(=C1C=C/C(=N\O)C(Cl)=C\1)c1ccccc1	17.8%
BrC/C=C/C[P+](c1ccccc1)(c1ccccc1)c1ccccc1	32.3%
O=C(/C(=C/c1ccccc1)CBr)c1ccccc1	17.3%
Cc1cc(NCCCN(C)C)c2ccc3c(ccc4c(NCCCN(C)C)cc(C)nc43)c2n1	-99.3% (active)
CN(C)CCC(=O)c1c[nH]c2ccccc12	111%
Cc1cnc(/C=N\NC(N)=S)c2cccc(N)c12	35%
O=c1[nH]cc(F)c(=O)[nH]1	60.1% and 77.8%
CN1CCN(c2ccc3nc(-c4ccc5nc(-c6ccc(O)cc6)[nH]c5c4)[nH]c3c2)CC1	87.1%
COc1cc(C(C)(C)C)cc(OC)c1C(O)(c1c(OC)cc(C(C)(C)C)cc1OC)c1c(OC)cc(C(C)(C)C)cc1OC	-79.8% (active)
Cc1c2oc3c(C)ccc(C(=O)N[C@@H]4C(=O)N[C@H](C(C)C)C(=O)N5CCC[C@H]5C(=O)N(C)CC(=O)N(C)[C@@H](C(C)C)C(=O)O[C@H]4C)c3nc-2c(C(=O)N[C@@H]2C(=O)N[C@H](C(C)C)C(=O)N3CCC[C@H]3C(=O)N(C)CC(=O)N(C)[C@@H](C(C)C)C(=O)O[C@H]2C)c(N)c1=O (I: [aThr][dV]P[Sar][NMeV] / II: [aThr][dV]P[Sar][NMeV]; ester I:1-I:C, II:1-II:C; linker I:N-II:N via Actinocin(9to1))	-27.9% (active)
